# Source: the supplement of paper PMC8975748
# Structures can show the parent of a compound that is named as a salt. ± gives the standard deviation of the averaged measurements.
# How the values were obtained:
# [1] = system: Saccharomyces cerevisiae BY4741 SeMeCo community; assay: mean cell size (pixel area) (pixels); higher = larger cells; details: 10 µM; 24 h; SM minimal medium
# Procedure, shortened: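 Yeast cells were fixed with paraformaldehyde, imaged by automated confocal microscopy and analysed in Harmony to obtain mean cell pixel area per well. They came from a four-plasmid fluorescent Saccharomyces cerevisiae BY4741 community, each plasmid complementing one auxotrophy and carrying a fluorescent marker. Before imaging, 70 µl of culture at OD600 = 0.3 was incubated for 24 h in SM medium in 384-well plates predosed acoustically with drug (final 10 µM). Values are means of 3 replicates. Same SeMeCo high-content imaging drug screen: Selleck FDA-approved drugs at 10 µM, 24 h in SM medium, 384-well plates, 3 replicates.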
# [2] = system: Saccharomyces cerevisiae BY4741 SeMeCo community; assay: z-score of prototroph abundance vs DMSO median; higher = larger share of this subpopulation than in DMSO controls; details: 10 µM; 24 h; SM minimal medium; subpopulation (auxotrophy): Prototroph
# Procedure, shortened: (§1)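 Automated confocal microscopy of paraformaldehyde-fixed cells was used to follow a Saccharomyces cerevisiae BY4741 community carrying four plasmids, each restoring one auxotrophy and encoding a distinct fluorescent protein. The community was pre-grown overnight to OD600 1.0, diluted to 0.3, and added at 70 µl to 384-well plates acoustically predosed with library drugs (10 µM final) for 24 h of growth in minimal SM medium. Single-auxotroph fluorescent strains set thresholds and autofluorescence correction, and each subpopulation's abundance was scored as a z-score against the vehicle-well median.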
# [3] = system: Saccharomyces cerevisiae BY4741 SeMeCo community; assay: z-score of subpopulation abundance vs DMSO median, subpopulation auxotrophic for M; higher = larger share of this subpopulation than in DMSO controls; details: 10 µM; 24 h; SM minimal medium; subpopulation (auxotrophy): M
# Procedure, shortened: as §1
# [4] = system: Saccharomyces cerevisiae BY4741 SeMeCo community; assay: z-score of subpopulation abundance vs DMSO median, subpopulation auxotrophic for L; higher = larger share of this subpopulation than in DMSO controls; details: 10 µM; 24 h; SM minimal medium; subpopulation (auxotrophy): L
# Procedure, shortened: as §1
# [5] = system: Saccharomyces cerevisiae BY4741 SeMeCo community; assay: z-score of subpopulation abundance vs DMSO median, subpopulation auxotrophic for U; higher = larger share of this subpopulation than in DMSO controls; details: 10 µM; 24 h; SM minimal medium; subpopulation (auxotrophy): U
# Procedure, shortened: as §1
# [6] = system: Saccharomyces cerevisiae BY4741 SeMeCo community; assay: z-score of subpopulation abundance vs DMSO median, subpopulation auxotrophic for H; higher = larger share of this subpopulation than in DMSO controls; details: 10 µM; 24 h; SM minimal medium; subpopulation (auxotrophy): H
# Procedure, shortened: as §1
# [7] = system: Saccharomyces cerevisiae BY4741 SeMeCo community; assay: z-score of subpopulation abundance vs DMSO median, subpopulation auxotrophic for LU; higher = larger share of this subpopulation than in DMSO controls; details: 10 µM; 24 h; SM minimal medium; subpopulation (auxotrophy): LU
# Procedure, shortened: as §1
# [8] = system: Saccharomyces cerevisiae BY4741 SeMeCo community; assay: z-score of subpopulation abundance vs DMSO median, subpopulation auxotrophic for LM; higher = larger share of this subpopulation than in DMSO controls; details: 10 µM; 24 h; SM minimal medium; subpopulation (auxotrophy): LM
# Procedure, shortened: as §1
# [9] = system: Saccharomyces cerevisiae BY4741 SeMeCo community; assay: z-score of subpopulation abundance vs DMSO median, subpopulation auxotrophic for HM; higher = larger share of this subpopulation than in DMSO controls; details: 10 µM; 24 h; SM minimal medium; subpopulation (auxotrophy): HM
# Procedure, shortened: as §1
# [10] = system: Saccharomyces cerevisiae BY4741 SeMeCo community; assay: z-score of subpopulation abundance vs DMSO median, subpopulation auxotrophic for HU; higher = larger share of this subpopulation than in DMSO controls; details: 10 µM; 24 h; SM minimal medium; subpopulation (auxotrophy): HU
# Procedure, shortened: as §1
# [11] = system: Saccharomyces cerevisiae BY4741 SeMeCo community; assay: z-score of subpopulation abundance vs DMSO median, subpopulation auxotrophic for UM; higher = larger share of this subpopulation than in DMSO controls; details: 10 µM; 24 h; SM minimal medium; subpopulation (auxotrophy): UM
# Procedure, shortened: as §1
# [12] = system: Saccharomyces cerevisiae BY4741 SeMeCo community; assay: z-score of subpopulation abundance vs DMSO median, subpopulation auxotrophic for HL; higher = larger share of this subpopulation than in DMSO controls; details: 10 µM; 24 h; SM minimal medium; subpopulation (auxotrophy): HL
# Procedure, shortened: as §1
# [13] = system: Saccharomyces cerevisiae BY4741 SeMeCo community; assay: z-score of subpopulation abundance vs DMSO median, subpopulation auxotrophic for HLM; higher = larger share of this subpopulation than in DMSO controls; details: 10 µM; 24 h; SM minimal medium; subpopulation (auxotrophy): HLM
# Procedure, shortened: as §1
# [14] = system: Saccharomyces cerevisiae BY4741 SeMeCo community; assay: z-score of subpopulation abundance vs DMSO median, subpopulation auxotrophic for HUM; higher = larger share of this subpopulation than in DMSO controls; details: 10 µM; 24 h; SM minimal medium; subpopulation (auxotrophy): HUM
# Procedure, shortened: as §1
# [15] = system: Saccharomyces cerevisiae BY4741 SeMeCo community; assay: z-score of subpopulation abundance vs DMSO median, subpopulation auxotrophic for LUM; higher = larger share of this subpopulation than in DMSO controls; details: 10 µM; 24 h; SM minimal medium; subpopulation (auxotrophy): LUM
# Procedure, shortened: as §1
# [16] = system: Saccharomyces cerevisiae BY4741 SeMeCo community; assay: z-score of subpopulation abundance vs DMSO median, subpopulation auxotrophic for HLUM; higher = larger share of this subpopulation than in DMSO controls; details: 10 µM; 24 h; SM minimal medium; subpopulation (auxotrophy): HLUM
# Procedure, shortened: as §1
# [17] = system: Saccharomyces cerevisiae BY4741 SeMeCo community; assay: z-score of subpopulation abundance vs DMSO median, subpopulation auxotrophic for HLU; higher = larger share of this subpopulation than in DMSO controls; details: 10 µM; 24 h; SM minimal medium; subpopulation (auxotrophy): HLU
# Procedure, shortened: as §1
SMILES,mean cell size [1],z-score of prototroph abundance [2],z-score of subpopulation abundance [3],z-score of subpopulation abundance [4],z-score of subpopulation abundance [5],z-score of subpopulation abundance [6],z-score of subpopulation abundance [7],z-score of subpopulation abundance [8],z-score of subpopulation abundance [9],z-score of subpopulation abundance [10],z-score of subpopulation abundance [11],z-score of subpopulation abundance [12],z-score of subpopulation abundance [13],z-score of subpopulation abundance [14],z-score of subpopulation abundance [15],z-score of subpopulation abundance [16],z-score of subpopulation abundance [17]
"C[C@H](Nc1ncnc2nc[nH]c12)c1cc2cccc(Cl)c2c(=O)n1-c1ccccc1 [Duvelisib (IPI-145, INK1197)]",12.37 ± 0.1,-0.55,-0.39,1.3,0.89,0.93,1.28,0.42,-0.47,-0.03,-0.3,0.33,0.18,-0.67,0.56,0.98,
CC1=CC[C@@](O)(C(C)C)CC1 [Terpinen-4-ol],12.39 ± 0.073,-0.41,,0.37,0.8,-0.04,,-0.03,-0.39,0.31,0.26,-0.57,0.54,-0.35,0.2,0.81,0.05
COc1cc(O)c(C(=O)Nc2nc(C(=O)NCCN(C(C)C)C(C)C)cs2)cc1OC [Acotiamide],12.14 ± 0.12,,0.17,1.18,-0.39,0.24,0.41,1.66,0.64,-0.06,0.28,1.99,0.73,0.93,1.3,1.15,
CCn1cc(C(=O)O)c(=O)c2cc(F)c(N3CCNC(C)C3)c(F)c21 (stereo not given) [Lomefloxacin HCl],12.1 ± 0.14,,,1.02,-0.45,0.73,,1.35,1.66,0.12,0.51,1.2,0.25,0.66,1.32,0.54,1.38
CN[C@@H]1[C@H](O)[C@H](NC)[C@H]2O[C@@]3(O)C(=O)C[C@@H](C)O[C@H]3O[C@@H]2[C@H]1O [Spectinomycin 2HCl],12.6 ± 0.18,,-0.21,-1.34,0.77,-0.79,-0.16,-1.03,-0.56,0.25,0.51,-0.34,-0.57,-0.21,-0.18,-0.32,
O=C1CCc2ccc(OCCCCN3CCN(c4cccc(Cl)c4Cl)CC3)cc2N1 [Aripiprazole],12.3 ± 0.16,-0.84,0.38,1.13,0.55,0.82,0.61,1.05,0.47,,0.58,1.38,0.77,0.36,1.32,0.56,
OC1(c2ccc(Cl)c(C(F)(F)F)c2)CCN(CCCC(c2ccc(F)cc2)c2ccc(F)cc2)CC1 [Penfluridol],11.65 ± 0.089,,,0.81,-0.01,0.09,,2.64,0.4,0.66,2.69,0.46,0.92,0.44,,0.27,0.93
Cc1noc(NS(=O)(=O)c2ccc(N)cc2)c1C [Sulfisoxazole],12.4 ± 0.16,-1.42,0.18,0.65,,-0.4,1.45,0.69,0.12,0.32,1.17,0.35,1.44,1.21,1.7,1.03,
CCN[C@@H]1C[C@H](N)[C@@H](O[C@H]2OC(CN)=CC[C@H]2N)[C@H](O)[C@H]1O[C@H]1OC[C@](C)(O)[C@H](NC)[C@H]1O [Netilmicin Sulfate],12.1 ± 0.17,-0.66,1.38,-0.06,0.67,-0.25,0.47,0.44,0.03,0.01,0.17,-0.24,1.14,0.71,0.72,0.72,
Oc1c(I)cc(Cl)c2cccnc12 [Clioquinol],13.1 ± 0.49,-17.7,-0.87,-0.06,-1.64,9.23,10.4,5.23,37.7,16,6.49,9.34,119,16.6,9.68,22.7,
O=C(O)c1cc(O)c2c(c1)[C@H]([C@H]1c3cc(C(=O)O)cc(O)c3C(=O)c3c(O[C@@H]4O[C@H](CO)[C@@H](O)[C@H](O)[C@H]4O)cccc31)c1cccc(O[C@@H]3O[C@H](CO)[C@@H](O)[C@H](O)[C@H]3O)c1C2=O [Sennoside A],12.57 ± 0.12,0.91,,-0.65,0.7,,,-0.8,,0.33,-0.14,0.29,-1.24,-0.7,-0.81,-1.25,-0.71
CN(C)CCCN1c2ccccc2Sc2ccc(Cl)cc21 [Chlorpromazine HCl],12.3 ± 0.24,,0.41,-0.35,0.63,-0.33,-0.32,0.96,0.19,-0.02,,-0.55,0.11,0.9,,0.29,
CCn1cc(C(=O)O)c(=O)c2cc(F)c(N3CCN(C)CC3)cc21 [Pefloxacin Mesylate Dihydrate],12.7 ± 0.14,-0.64,1.25,-0.36,,0.39,-0.04,-0.32,0.71,0.28,0.05,,0.88,-0.06,-0.46,-0.42,
